An excerpt weighted towards active compounds, which were near 2.5% of everything screened.
TWEAK Fn14 block – inhibitors of TWEAK-Fn14 interaction signaling; inhibition, % at 10 µM; 2% of 360,000 active; TWEAK-stimulated Fn14 reporter cells, luciferase luminescence, 8 h; in the data active = inhibition above about 50%
TROY NFkB inh – inhibitors of TROY-dependent NF-kB signaling | 0.98% of 360,000 active | AID 1347056 | inhibition, % at 10 µM | Q293 LMP1-TROYcd NF-kB luciferase reporter, 4 h;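 active = compounds whose plate-normalised and pattern-corrected inhibition of the luciferase reporter signal at the single screening dose is 50% or more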
EWS-Fli block – blocks EWS/Fli oncoprotein-driven transcription. 0.67% of 350,000 active. inhibition, % at 12.6 µM. A673 NR0B1-luciferase reporter, viability-normalised;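 active = mean inhibition of at least 50% after viability correction, with every replicate also passing that limit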;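 also: firefly luciferase signal divided by Alamar Blue viability fluorescence both relative to DMSO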
LGR2 inh – blocks bursicon-induced cAMP signaling via Drosophila LGR2. HEK293 LGR2, CRE-luciferase, bursicon-stimulated, 4 h. AID 720647. 0.35% of 380,000 active. inhibition, % at 9.99 µM;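 active = drop in luminescence signal, shown as inhibition above about 50% in the replicate tests, limit read from the data, passing the limit was not always enough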;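 also: agonist challenge used bursicon conditioned medium at about half maximal strength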
EBV LMP1 NFkB – Epstein-Barr LMP1 NF-kappaB reporter inhibition | LMP1-induced NF-kappaB luciferase reporter cells, luminescence | inhibition, % at 12.5 µM | 0.69% of 350,000 active | AID 504558; in the data active = inhibition above about 41%
Hits are given with their value; – = inactive; · = no result given.

SMILES | TWEAK Fn14 block | TROY NFkB inh | EWS-Fli block | LGR2 inh | EBV LMP1 NFkB
CC(C)NC(=O)Nc1ccc2c(c1)C(=O)N([C@@H](C)CO)C[C@H](C)[C@@H](CN(C)C(=O)NC(C)C)O2 | · | · | – | – | ·
COc1ccc(C(=O)c2sc(Nc3ccccc3)c(C(=O)Nc3ccc(OC)c(OC)c3)c2N)cc1 | – | – | · | · | –
O=C(Nc1ccn(Cc2ccccc2F)n1)c1ccc(COc2ccc(Br)cc2)cc1 | 51.4 | – | · | – | –
CC=Cc1ccc2n(c1=O)C[C@@H]1[C@@H](CO)[C@H](C(=O)NCCC)[C@H]2N1C(=O)c1ccccc1F (mixture of isomers) | · | · | – | – | ·
O=C(NCc1cccnc1)c1cccc(NS(=O)(=O)c2ccc(Br)cc2)c1 | – | – | 58.1 | – | –
O=C(NC[C@H]1CC[C@H]2[C@H](CN2Cc2ccc(Oc3ccccc3)cc2)O1)C1CCOCC1 | · | · | – | · | ·
C[C@@H]1CCCCO[C@H](CN(C)C(=O)CCCN(C)C)[C@H](C)CN([C@@H](C)CO)C(=O)c2cc(NC(=O)c3ccncc3)ccc2O1 | · | · | – | – | ·
C[C@H]1CN([C@@H](C)CO)C(=O)c2cc(NC(=O)NC3CCCCC3)ccc2O[C@H]1CN(C)Cc1ccccc1 | · | · | – | – | ·
COCC(=O)N1C[C@@H](C)[C@@H](OC)CN(C)C(=O)c2cc(NC(=O)c3ccc(OC)cc3)ccc2OC[C@@H]1C | · | · | – | – | ·
Oc1ccc(Cl)cc1CNCc1ccc(Cl)cc1 | – | – | – | – | –
CN(C)CCCNC(=O)C[C@H]1C[C@H](C(=O)N2CCCCC2)[C@@]2(CCc3ccccc3)c3[nH]c4ccc(Cl)cc4c3CCN2C1=O | – | – | 63 | · | –
C[C@H](CO)N1C[C@H](C)[C@H](CN(C)Cc2ccccc2)Oc2ccc(NC(=O)CCCN(C)C)cc2C1=O | · | · | – | – | ·
Cc1nc2ccc(NC(=O)c3cccc(S(=O)(=O)N(C)c4ccccc4)c3)cc2s1 | 72 | 60 | · | · | –
O=C(Nc1ccc(NC(=O)C2CC2)cn1)c1ccccc1Cl | – | – | · | · | –
c1cncc(-c2nnc(SCc3nc4ccccc4[nH]3)o2)c1 | – | 74 | · | · | –
O=C(O)C[C@H]1C[C@H]2c3cc(NS(=O)(=O)c4ccccc4)ccc3O[C@H]2[C@H](CO)O1 | · | · | · | – | ·
Clc1nc(-c2cccnc2)nc2scc(-c3ccccc3)c12 | – | – | – | – | –
O=C(NCCc1ccncc1)[C@H]1N[C@H]2c3ccc(/C=C/c4ccccc4)c(=O)n3C[C@H]2[C@@H]1CO | · | · | – | – | ·
COc1cc([C@@H]2c3cc4c(cc3[C@@H](O[C@@H]3O[C@@H]5CO[C@@H](C)O[C@H]5[C@H](O)[C@H]3O)[C@H]3COC(=O)[C@H]23)OCO4)cc(OC)c1O | – | – | 54 | – | 70
COC(=O)c1c(CC[C@@H](CO)NC(=O)N[C@H](Cc2ccccc2)Cn2cc(-c3ccccn3)nn2)oc(C(C)=O)c1C(=O)OC | · | · | – | · | ·
CC(=O)Nc1cccc(C(=O)N/N=C/c2ccccc2F)c1 | – | – | – | – | –
O=C([C@H]1[C@H](CO)[C@H]2Cn3c(cccc3=O)[C@@H]1N2CC1CCCC1)N1CCOCC1 | · | · | – | – | ·
CN(C[C@@H]1N[C@H](CO)[C@@H]1c1ccc(C#CCC2CCCC2)cc1)S(C)(=O)=O | · | · | – | – | ·
COc1ccc(COc2cc(-c3cccc(OC)c3)nc3ccc(NC(=O)C(C)C)cc23)cc1 | – | – | 55 | – | –
CCN1[C@@H]2c3ccc(-c4ccc(F)cc4)c(=O)n3C[C@@H]2[C@@H](CO)[C@@H]1C(=O)OC | · | · | – | – | ·
SMILES | TWEAK Fn14 block | TROY NFkB inh | EWS-Fli block | LGR2 inh | EBV LMP1 NFkB
CCOC(=O)N1CCc2cc(OC)c(OC)c3c2c1cc1cc(OC)c(OC)cc13 | 54 | – | – | – | –
Cc1ccccc1C1=C/C(=C(\SS/C(C(=O)c2ccc(OCC(=O)O)c(Cl)c2Cl)=C2\C=C(c3ccccc3C)SS2)C(=O)c2ccc(OCC(=O)O)c(Cl)c2Cl)SS1 | 57 | – | – | · | –
O=C(NCc1ccccn1)C1CCN(S(=O)(=O)c2ccccc2)CC1 | 88 | · | · | · | –
CC(C)c1nnc(NC(=O)c2ccc(N3C(=O)CCC3=O)cc2)s1 | – | – | – | – | 85.5
CN(C)S(=O)(=O)c1ccc(Cl)c(C(=O)Nc2nc3ccccc3[nH]2)c1 | – | – | – | – | –
Cc1ccc2cc(CN(Cc3ccco3)C(=O)NCc3ccccc3)c(=O)[nH]c2c1C | – | 50.2 | · | · | –
CCOC(=O)N/N=C\c1ccc([N+](=O)[O-])s1 | – | – | – | – | –
O=C(O)Cn1cc(/C=C/[N+](=O)[O-])c2ccccc21 | – | – | – | – | –
O=C(NCc1ccc2c(c1)OCO2)c1cccc(F)c1 | 81.8 | · | · | · | –
COc1cccc(OC)c1C(=O)NNC(=O)c1cccc(COc2ccc3c(c2)CCC3)c1 | – | – | · | · | –
COc1ccc(C=NNc2ccc(S(=O)(=O)Nc3ccccc3C(=O)O)cc2[N+](=O)[O-])c(OC)c1 | – | 59.2 | · | · | –

Assay outcomes deposited in PubChem by several laboratories.
